# Data reported in PubChem BioAssay AID1159580 (chemical genetic matrix, 2015).
# About 2,000 (36%) of roughly 5,500 compounds were called active. About 18% were inconclusive and are not listed. No stated cut-off is given here; in the data, active means normalized growth mostly below about 0.91 (no sharp cut-off); inconclusive means no clear call, values can overlap the other calls; inactive means mostly above about 0.92. Some of the results follow.
# Test: chemical genetic growth profiling, strain panel (AID 1159580);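 further: tested at 20 µM; growth read once vehicle control cultures reached saturation at 30 °C; 1 = growth at the plate median or of vehicle wells; lower values mean less growth of the strain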
# Settings: growth OD
smiles,measurement,setting,value
S=c1[nH]c2ccccc2s1,normalized growth,"S. cerevisiae deletion strains, locus YKL009W, strain mrt4, active compounds read low",0.996 (inactive)
same,normalized growth,"S. cerevisiae deletion strains, locus YKL068W, active compounds read low",1.02 (inactive)
same,normalized growth,"S. cerevisiae deletion strains, locus YKL085W, strain MDH1 (second series), active compounds read low",1.01 (inactive)
same,normalized growth,"S. cerevisiae deletion strains, locus YKL085W, strain MDH1, active compounds read low",1.01 (inactive)
same,normalized growth,"S. cerevisiae deletion strains, locus YKL160W, strain elf1, active compounds read low",1.01 (inactive)
same,normalized growth,"S. cerevisiae deletion strains, locus YKL190W, strain CNB1, active compounds read low",0.99 (inactive)
same,normalized growth,"S. cerevisiae deletion strains, locus YKR001C, strain vps1, active compounds read low",0.954 (inactive)
same,normalized growth,"S. cerevisiae deletion strains, locus YKR026C, strain gcn3, active compounds read low",0.992 (inactive)
same,normalized growth,"S. cerevisiae deletion strains, locus YKR091W, strain srl3, active compounds read low",0.999 (inactive)
same,normalized growth,"S. cerevisiae deletion strains, locus YLL001W, strain dnm1, active compounds read low",0.992 (inactive)
same,normalized growth,"S. cerevisiae deletion strains, locus YLL026W, active compounds read low",0.989 (inactive)
same,normalized growth,"S. cerevisiae deletion strains, locus YLL041C, strain sdh2, active compounds read low",0.98 (inactive)
same,normalized growth,"S. cerevisiae deletion strains, locus YLR027C, strain aat2, active compounds read low",0.972 (inactive)
same,normalized growth,"S. cerevisiae deletion strains, locus YLR039C, strain RIC1, active compounds read low",0.858 (inactive)
same,normalized growth,"S. cerevisiae deletion strains, locus YLR058C, strain SHM2, active compounds read low",0.962 (inactive)
same,normalized growth,"S. cerevisiae deletion strains, locus YLR102C, strain apc9, active compounds read low",1.01 (inactive)
same,normalized growth,"S. cerevisiae deletion strains, locus YLR113W, strain HOG1, active compounds read low",0.919 (inactive)
same,normalized growth,"S. cerevisiae deletion strains, locus YLR221C, strain rsa3, active compounds read low",0.936 (inactive)
same,normalized growth,"S. cerevisiae deletion strains, locus YLR258W, strain gsy2, active compounds read low",0.988 (inactive)
same,normalized growth,"S. cerevisiae deletion strains, locus YLR262C, strain YPT6 (second series), active compounds read low",0.82 (active)
same,normalized growth,"S. cerevisiae deletion strains, locus YLR262C, strain YPT6, active compounds read low",0.921 (inactive)
same,normalized growth,"S. cerevisiae deletion strains, locus YLR268W, strain sec22, active compounds read low",0.932 (inactive)
same,normalized growth,"S. cerevisiae deletion strains, locus YLR320W, strain mms22, active compounds read low",0.967 (inactive)
same,normalized growth,"S. cerevisiae deletion strains, locus YLR330W, strain CHS5, active compounds read low",0.997 (inactive)
same,normalized growth,"S. cerevisiae deletion strains, locus YLR342W, strain FKS1 (second series), active compounds read low",0.808 (inactive)
same,normalized growth,"S. cerevisiae deletion strains, locus YLR342W, strain FKS1, active compounds read low",0.972 (inactive)
same,normalized growth,"S. cerevisiae deletion strains, locus YLR357W, strain rsc2, active compounds read low",0.879 (inactive)
same,normalized growth,"S. cerevisiae deletion strains, locus YLR370C, strain arc18, active compounds read low",0.971 (inactive)
same,normalized growth,"S. cerevisiae deletion strains, locus YLR371W, strain rom2, active compounds read low",1.01 (inactive)
same,normalized growth,"S. cerevisiae deletion strains, locus YLR384C, strain iki3, active compounds read low",0.982 (inactive)
same,normalized growth,"S. cerevisiae deletion strains, locus YLR418C, strain cdc73, active compounds read low",0.907 (inactive)
same,normalized growth,"S. cerevisiae deletion strains, locus YML016C, strain PPZ1, active compounds read low",0.973 (inactive)
same,normalized growth,"S. cerevisiae deletion strains, locus YML032C, strain rad52, active compounds read low",1 (inactive)
same,normalized growth,"S. cerevisiae deletion strains, locus YML120C, strain ndi1, active compounds read low",1.07 (inactive)
same,normalized growth,"S. cerevisiae deletion strains, locus YML124C, strain tub3, active compounds read low",1.01 (inactive)
same,normalized growth,"S. cerevisiae deletion strains, locus YMR058W, strain fet3, active compounds read low",0.947 (inactive)
same,normalized growth,"S. cerevisiae deletion strains, locus YMR078C, strain ctf18, active compounds read low",1 (inactive)
same,normalized growth,"S. cerevisiae deletion strains, locus YMR125W, strain sto1, active compounds read low",1.11 (inactive)
same,normalized growth,"S. cerevisiae deletion strains, locus YMR129W, active compounds read low",0.993 (inactive)
same,normalized growth,"S. cerevisiae deletion strains, locus YMR205C, strain PFK2, active compounds read low",1.03 (inactive)
same,normalized growth,"S. cerevisiae deletion strains, locus YMR223W, strain ubp8, active compounds read low",0.95 (inactive)
same,normalized growth,"S. cerevisiae deletion strains, locus YMR231W, strain pep5, active compounds read low",0.973 (inactive)
same,normalized growth,"S. cerevisiae deletion strains, locus YMR263W, strain SAP30, active compounds read low",0.994 (inactive)
same,normalized growth,"S. cerevisiae deletion strains, locus YMR307W, strain GAS1, active compounds read low",0.862 (inactive)
same,normalized growth,"S. cerevisiae deletion strains, locus YNL067W, strain RPL9B, active compounds read low",0.992 (inactive)
same,normalized growth,"S. cerevisiae deletion strains, locus YNL071W, strain lat1, active compounds read low",0.929 (inactive)
same,normalized growth,"S. cerevisiae deletion strains, locus YNL128W, strain TEP1, active compounds read low",1.02 (inactive)
same,normalized growth,"S. cerevisiae deletion strains, locus YNL153C, strain GIM3, active compounds read low",0.973 (inactive)
same,normalized growth,"S. cerevisiae deletion strains, locus YNL183C, strain NPR1, active compounds read low",0.751 (active)
same,normalized growth,"S. cerevisiae deletion strains, locus YNL209W, strain ssb2, active compounds read low",0.984 (inactive)
same,normalized growth,"S. cerevisiae deletion strains, locus YNL233W, strain BNI4, active compounds read low",0.985 (inactive)
same,normalized growth,"S. cerevisiae deletion strains, locus YNL248C, strain rpa49, active compounds read low",0.974 (inactive)
same,normalized growth,"S. cerevisiae deletion strains, locus YNL250W, strain rad50, active compounds read low",1.01 (inactive)
same,normalized growth,"S. cerevisiae deletion strains, locus YNL271C, strain bni1, active compounds read low",0.99 (inactive)
same,normalized growth,"S. cerevisiae deletion strains, locus YNL298W, strain CLA4, active compounds read low",1.01 (inactive)
same,normalized growth,"S. cerevisiae deletion strains, locus YNL307C, strain MCK1, active compounds read low",0.97 (inactive)
same,normalized growth,"S. cerevisiae deletion strains, locus YNL322C, strain KRE1 (second series), active compounds read low",1.02 (inactive)
same,normalized growth,"S. cerevisiae deletion strains, locus YNL322C, strain KRE1, active compounds read low",1 (inactive)
same,normalized growth,"S. cerevisiae deletion strains, locus YNR049C, strain mso1, active compounds read low",0.983 (inactive)
same,normalized growth,"S. cerevisiae deletion strains, locus YNR052C, strain pop2, active compounds read low",0.984 (inactive)
same,normalized growth,"S. cerevisiae deletion strains, locus YOL006C, strain TOP1, active compounds read low",0.417 (active)
same,normalized growth,"S. cerevisiae deletion strains, locus YOL012C, strain htz1",0.93 (inactive)
same,normalized growth,"S. cerevisiae deletion strains, locus YOL147C, strain pex11, active compounds read low",0.99 (inactive)
same,normalized growth,"S. cerevisiae deletion strains, locus YOR001W, strain rrp6, active compounds read low",0.943 (inactive)
same,normalized growth,"S. cerevisiae deletion strains, locus YOR061W, strain CKA2, active compounds read low",0.985 (inactive)
same,normalized growth,"S. cerevisiae deletion strains, locus YOR069W, strain VPS5, active compounds read low",0.99 (inactive)
same,normalized growth,"S. cerevisiae deletion strains, locus YOR070C, strain gyp1, active compounds read low",0.97 (inactive)
same,normalized growth,"S. cerevisiae deletion strains, locus YOR080W, strain dia2, active compounds read low",0.992 (inactive)
same,normalized growth,"S. cerevisiae deletion strains, locus YOR083W, strain WHI5, active compounds read low",0.997 (inactive)
same,normalized growth,"S. cerevisiae deletion strains, locus YOR106W, strain vam3, active compounds read low",0.865 (active)
same,normalized growth,"S. cerevisiae deletion strains, locus YOR136W, strain idh2, active compounds read low",0.999 (inactive)
same,normalized growth,"S. cerevisiae deletion strains, locus YOR144C, strain elg1, active compounds read low",1.01 (inactive)
same,normalized growth,"S. cerevisiae deletion strains, locus YOR184W, strain ser1, active compounds read low",0.88 (inactive)
same,normalized growth,"S. cerevisiae deletion strains, locus YOR231W, strain MKK1, active compounds read low",0.798 (active)
same,normalized growth,"S. cerevisiae deletion strains, locus YOR265W, strain rbl2, active compounds read low",0.976 (inactive)
same,normalized growth,"S. cerevisiae deletion strains, locus YOR270C, strain vph1, active compounds read low",0.834 (inactive)
same,normalized growth,"S. cerevisiae deletion strains, locus YOR290C, strain snf2, active compounds read low",0.991 (inactive)
same,normalized growth,"S. cerevisiae deletion strains, locus YOR316C, strain cot1, active compounds read low",1.02 (inactive)
same,normalized growth,"S. cerevisiae deletion strains, locus YPL051W, strain arl3, active compounds read low",0.904 (active)
same,normalized growth,"S. cerevisiae deletion strains, locus YPL055C, strain LGE1, active compounds read low",0.987 (inactive)
same,normalized growth,"S. cerevisiae deletion strains, locus YPL078C, strain atp4, active compounds read low",1 (inactive)
same,normalized growth,"S. cerevisiae deletion strains, locus YPL106C, strain sse1, active compounds read low",0.986 (inactive)
same,normalized growth,"S. cerevisiae deletion strains, locus YPL240C, strain hsp82, active compounds read low",0.986 (inactive)
same,normalized growth,"S. cerevisiae deletion strains, locus YPL241C, strain CIN2, active compounds read low",0.998 (inactive)
same,normalized growth,"S. cerevisiae deletion strains, locus YPL256C, strain CLN2, active compounds read low",0.904 (inactive)
same,normalized growth,"S. cerevisiae deletion strains, locus YPR119W, strain clb2, active compounds read low",1.02 (inactive)
same,normalized growth,"S. cerevisiae deletion strains, locus YPR141C, strain kar3, active compounds read low",1.01 (inactive)
same,normalized growth,"S. cerevisiae deletion strains, locus YPR163C, strain tif3, active compounds read low",1 (inactive)
same,normalized growth,"S. cerevisiae deletion strains, locus YPR167C, strain met16, active compounds read low",1.02 (inactive)
same,normalized growth,"S. cerevisiae deletion strains, strain wtn01, active compounds read low",0.977 (inactive)
same,normalized growth,"S. cerevisiae strains, strain wild type, active compounds read low",0.996 (inactive)
